Results taken from PubChem BioAssay AID1159580 (chemical genetic matrix, 2015).
Screen size: about 5,500 compounds; about 2,000 (36%) were called active. Roughly 18% stayed inconclusive and do not appear here. Cut-off read from the data, not from the text of the source: active = normalized growth mostly below about 0.91 (no sharp cut-off); inconclusive = no clear call, values can overlap the other calls; inactive = mostly above about 0.92. Some of the results follow.

Assay: chemical genetic growth profiling, strain panel (AID 1159580);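 note: tested at 20 µM; growth read once vehicle control cultures reached saturation at 30 °C; 1 = growth at the plate median or of vehicle wells; lower values mean less growth of the strain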
Conditions: growth OD

Measured: normalized growth

CC(=O)OC1CC(OC(C)=O)C2(C)C(CC(OC(C)=O)C3(C)C2CCC2(C)C(c4ccoc4)OC(=O)C4OC423)C1(C)C (stereo unspecified)
inactive: S. cerevisiae deletion strains, locus YAL013W, strain DEP1, hits give low values 0.995 | S. cerevisiae deletion strains, locus YBR021W, strain FUR4, hits give low values 0.986 | S. cerevisiae deletion strains, locus YBR229C, strain ROT2, hits give low values 0.984 | S. cerevisiae deletion strains, locus YCL029C, strain bik1, hits give low values 0.984 | S. cerevisiae deletion strains, locus YDL035C, strain GPR1, hits give low values 0.97 | S. cerevisiae deletion strains, locus YDL074C, strain BRE1, hits give low values 1.03 | S. cerevisiae deletion strains, locus YDL101C, strain DUN1, hits give low values 0.978 | S. cerevisiae deletion strains, locus YDL134C, strain PPH21, hits give low values 1 | S. cerevisiae deletion strains, locus YDL185W, strain tfp1, hits give low values 0.986 | S. cerevisiae deletion strains, locus YDL192W, strain arf1, hits give low values 0.99 | S. cerevisiae deletion strains, locus YDR101C, strain arx1, hits give low values 0.981 | S. cerevisiae deletion strains, locus YDR150W, strain NUM1, hits give low values 1 | S. cerevisiae deletion strains, locus YDR162C, strain NBP2, hits give low values 1.01 | S. cerevisiae deletion strains, locus YDR318W, strain mcm21, hits give low values 0.986 | S. cerevisiae deletion strains, locus YDR388W, hits give low values 0.988 | S. cerevisiae deletion strains, locus YDR502C, strain sam2, hits give low values 1 | S. cerevisiae deletion strains, locus YEL061C, strain CIN8, hits give low values 0.995 | S. cerevisiae deletion strains, locus YER110C, hits give low values 0.977 | S. cerevisiae deletion strains, locus YER155C, strain BEM2, hits give low values 0.976 | S. cerevisiae deletion strains, locus YER167W, strain BCK2, hits give low values 0.973 | S. cerevisiae deletion strains, locus YGL078C, strain dbp3, hits give low values 1 | S. cerevisiae deletion strains, locus YGL086W, strain mad1, hits give low values 0.99 | S. cerevisiae deletion strains, locus YGL248W, strain PDE1, hits give low values 1 | S. cerevisiae deletion strains, locus YGR078C, strain PAC10, hits give low values 1.04 | S. cerevisiae deletion strains, locus YGR135W, strain pre9, hits give low values 1.02 | S. cerevisiae deletion strains, locus YGR229C, strain SMI1, hits give low values 0.997 | S. cerevisiae deletion strains, locus YGR252W, strain gcn5, hits give low values 0.951 | S. cerevisiae deletion strains, locus YHR030C, strain SLT2, hits give low values 0.984 | S. cerevisiae deletion strains, locus YHR079C, strain IRE1 (second series), hits give low values 0.99 | S. cerevisiae deletion strains, locus YHR094C, strain hxt1, hits give low values 0.984 | S. cerevisiae deletion strains, locus YHR129C, strain ARP1, hits give low values 0.997 | S. cerevisiae deletion strains, locus YHR200W, strain rpn10, hits give low values 0.99 | S. cerevisiae deletion strains, locus YIL066C, strain RNR3, hits give low values 0.986 | S. cerevisiae deletion strains, locus YIL073C, strain SPO22, hits give low values 0.954 | S. cerevisiae deletion strains, locus YIL125W, strain kgd1, hits give low values 0.983 | S. cerevisiae deletion strains, locus YIR030C, strain dcg1, hits give low values 0.984 | S. cerevisiae deletion strains, locus YJL095W, strain BCK1, hits give low values 1.03 | S. cerevisiae deletion strains, locus YJL134W, strain LCB3, hits give low values 0.984 | S. cerevisiae deletion strains, locus YJL168C, strain set2, hits give low values 0.986 | S. cerevisiae deletion strains, locus YJL187C, strain SWE1 (second series), hits give low values 1.01 | S. cerevisiae deletion strains, locus YJR043C, strain POL32, hits give low values 0.98 | S. cerevisiae deletion strains, locus YJR075W, strain HOC1, hits give low values 1.01 | S. cerevisiae deletion strains, locus YKL009W, strain mrt4, hits give low values 0.971 | S. cerevisiae deletion strains, locus YKL068W, hits give low values 1 | S. cerevisiae deletion strains, locus YKL085W, strain MDH1 (second series), hits give low values 0.992 | S. cerevisiae deletion strains, locus YKL085W, strain MDH1, hits give low values 0.992 | S. cerevisiae deletion strains, locus YKL190W, strain CNB1, hits give low values 1 | S. cerevisiae deletion strains, locus YKR001C, strain vps1, hits give low values 1.01 | S. cerevisiae deletion strains, locus YLR039C, strain RIC1, hits give low values 0.929 | S. cerevisiae deletion strains, locus YLR058C, strain SHM2, hits give low values 0.984 | S. cerevisiae deletion strains, locus YLR102C, strain apc9, hits give low values 0.979 | S. cerevisiae deletion strains, locus YLR262C, strain YPT6, hits give low values 0.975 | S. cerevisiae deletion strains, locus YLR268W, strain sec22, hits give low values 1 | S. cerevisiae deletion strains, locus YLR330W, strain CHS5, hits give low values 0.989 | S. cerevisiae deletion strains, locus YLR342W, strain FKS1 (second series), hits give low values 0.941 | S. cerevisiae deletion strains, locus YLR371W, strain rom2, hits give low values 0.977 | S. cerevisiae deletion strains, locus YLR418C, strain cdc73, hits give low values 0.988 | S. cerevisiae deletion strains, locus YML016C, strain PPZ1, hits give low values 0.993 | S. cerevisiae deletion strains, locus YML032C, strain rad52, hits give low values 0.976 | S. cerevisiae deletion strains, locus YML124C, strain tub3, hits give low values 0.996 | S. cerevisiae deletion strains, locus YMR078C, strain ctf18, hits give low values 0.97 | S. cerevisiae deletion strains, locus YMR223W, strain ubp8, hits give low values 0.981 | S. cerevisiae deletion strains, locus YMR263W, strain SAP30, hits give low values 1.03 | S. cerevisiae deletion strains, locus YMR307W, strain GAS1, hits give low values 0.909 | S. cerevisiae deletion strains, locus YNL067W, strain RPL9B, hits give low values 1.03 | S. cerevisiae deletion strains, locus YNL128W, strain TEP1, hits give low values 0.995 | S. cerevisiae deletion strains, locus YNL153C, strain GIM3, hits give low values 1.04 | S. cerevisiae deletion strains, locus YNL233W, strain BNI4, hits give low values 0.999 | S. cerevisiae deletion strains, locus YNL250W, strain rad50, hits give low values 0.974 | S. cerevisiae deletion strains, locus YNL271C, strain bni1, hits give low values 0.988 | S. cerevisiae deletion strains, locus YNL298W, strain CLA4, hits give low values 0.985 | S. cerevisiae deletion strains, locus YNL307C, strain MCK1, hits give low values 0.965 | S. cerevisiae deletion strains, locus YNL322C, strain KRE1, hits give low values 0.986 | S. cerevisiae deletion strains, locus YNR052C, strain pop2, hits give low values 0.987 | S. cerevisiae deletion strains, locus YOL006C, strain TOP1, hits give low values 0.977 | S. cerevisiae deletion strains, locus YOL012C, strain htz1 1.14 | S. cerevisiae deletion strains, locus YOL147C, strain pex11, hits give low values 0.996 | S. cerevisiae deletion strains, locus YOR061W, strain CKA2, hits give low values 0.994 | S. cerevisiae deletion strains, locus YOR069W, strain VPS5, hits give low values 0.963 | S. cerevisiae deletion strains, locus YOR136W, strain idh2, hits give low values 0.981 | S. cerevisiae deletion strains, locus YOR144C, strain elg1, hits give low values 0.998 | S. cerevisiae deletion strains, locus YOR184W, strain ser1, hits give low values 0.959 | S. cerevisiae deletion strains, locus YOR316C, strain cot1, hits give low values 0.987 | S. cerevisiae deletion strains, locus YPL055C, strain LGE1, hits give low values 1.04 | S. cerevisiae deletion strains, locus YPL241C, strain CIN2, hits give low values 0.994 | S. cerevisiae deletion strains, locus YPR119W, strain clb2, hits give low values 0.992 | S. cerevisiae deletion strains, locus YPR141C, strain kar3, hits give low values 0.985 | S. cerevisiae deletion strains, locus YPR163C, strain tif3, hits give low values 0.992 | S. cerevisiae deletion strains, locus YPR167C, strain met16, hits give low values 0.992 | S. cerevisiae deletion strains, strain wtn01, hits give low values 0.996 | S. cerevisiae strains, strain wild type, hits give low values 0.983
